Measurements taken from PubChem BioAssay AID686970 (National Center for Advancing Translational Sciences (NCATS), 2013).
About 6,000 (1.7%) of roughly 360,000 compounds were called active. Another 8% or so got no clear call; they are omitted. The entries come from a sample that favours actives as a whole. A call without a number means that no potency is given here. Unmarked numbers belong to inactive results. Calls follow the shape of the dose curve; as a rule, active = well fitted cell-killing curve with a large enough effect; inconclusive = small, poorly fitted or top-dose-only effect, or effect the other way; inactive = flat fitted curve, though single readings scatter.

Test: qHTS for induction of synthetic lethality in tumor cells producing 2HG: qHTS for the HT-1080-NT fibrosarcoma cell line;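 also: NT is the 2HG producing partner of a matched IDH1 knockdown line; nearly all actives have a fitted effect of over 55% in size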
Details: HT-1080-NT fibrosarcoma viability, CellTiter-Glo ATP luminescence, 48 h; series mostly up to 46.1 µM
Outline: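 HT-1080-NT fibrosarcoma cells (2HG-overproducing), 750 cells/well in RPMI with 5% FBS, dosed after 2 h and incubated 48 h at 37C. CellTiter-Glo luminescence normalized to DMSO and no-cell wells; concentration-response curves fitted and classed.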
Potency is read from the fitted curve at half-maximal effect.

Row | SMILES | Potency | activity, negative = less viability
1 | O=C(O)C1CC(=O)N(Cc2cccnc2)C1 (stereo unspecified) | inactive | –
2 | COc1ccc(/C=N/Nc2ccccc2C(=O)O)cc1 | inactive | –
3 | CC(C)(C(=O)N1CCC1(C)C(=O)NS(=O)(=O)c1ccc(Br)cc1)c1ccccc1 (stereo unspecified) | inactive | –
4 | O=C(Nc1cccc(Cc2ccccc2)c1)Nc1ccc2nc([C@@H]3O[C@H](CO)[C@@H](O)[C@H](O)[C@H]3O)[nH]c2c1 | inactive | –
5 | COc1ccc2c(c1)CCCO[C@]21O[C@H](CCO)C[C@H](O)[C@H]1O | inactive | –
6 | Cc1cc(OCc2ccc(C(=O)Nc3ccc(C(=O)O)cc3)o2)ccc1Cl | 11.6 µM (active) | –
7 | CC(C)(O)C1=C[N+](=O)CC=C1 | inactive | –
8 | CCCc1nc2ccccc2n1C(C)C(=O)NC(C)(C)C (stereo unspecified) | inactive | –
9 | CCc1nc2c(OCCOc3ccccc3)cccn2c1N(C)C(=O)c1cccs1 | inactive | –
10 | CS(=O)(=O)N(CC(O)Cn1c2ccccc2c2ccccc21)c1cccc2ccccc12 (stereo unspecified) | 18.4 µM (active) | –
11 | Cc1cccc(CN2CCC(CNC(=O)Nc3ccc(F)c(Cl)c3)CC2)c1 | 16.4 µM (active) | –
12 | Cn1c(=O)c2cc(NC(=O)NCCc3cccs3)ccc2n1Cc1cccc(C(F)(F)F)c1 | inactive | –
13 | O=C1C(=O)N(CC2COc3ccccc3O2)c2ccccc21 (stereo unspecified) | inactive | –
14 | N#Cc1cccc(NC(=O)COC(=O)c2ccccc2C(=O)c2ccc(Cl)c([N+](=O)[O-])c2)c1 | 7.31 µM (active) | –
15 | COC(=O)c1ccc2nc(-c3cccc(Br)c3)c(Cc3ccccc3C(F)(F)F)n2c1 | inactive | –
16 | CN(Cc1ccccc1)C(=O)[C@@H]1CCCN1C(=O)[C@@H]1CCCN1C(=O)c1c(F)cccc1F | inactive | –
17 | CC1(C(=O)O)CCCN(C(=O)/C=C/c2ccccc2)C1 (stereo unspecified) | inactive | –
18 | COc1cc(OC)cc(C(=O)N[C@H](C(=O)Nc2nc3ccccc3[nH]2)C(C)C)c1 | 1.16 µM (active) | –
19 | COc1ccc(NC(=O)c2nc(-n3nc(C)cc3C)ccc2Cl)cc1Cl | inactive | –
20 | O=C1Nc2ccccc2NC(c2ccc3c(c2)OCO3)=C1N(Cc1ccc(F)cc1)C(=O)c1ccco1 | inactive | –
21 | COc1ccc(C(C(=O)NC2CCCCC2)N(C(=O)c2snc(C(N)=O)c2N)c2ccccc2OC)cc1 (stereo unspecified) | inactive | –
22 | CC1CC(C)CN(CCCNC(=O)Cn2ncc3c([nH]c4ccccc43)c2=O)C1 (stereo unspecified) | inactive | –

Row | SMILES | Potency | activity, negative = less viability
23 | CCC1OC(C2CC2)CC2=C1C(=O)OC(C)(C)O2 (stereo unspecified) | inactive | –
24 | CCCCC(O)C1=C[N+](=O)CC=C1 (stereo unspecified) | inactive | –
25 | COc1ccc(CNC(=O)c2nnn(CC(=O)Nc3cc(C)cc(C)c3)c2N)cc1 | inactive | –
26 | COC(=O)COc1cccc2c(=O)n(CC(=O)NCCc3ccc(OC)c(OC)c3)ccc12 | inactive | –
27 | O=C(O)c1ccc(NC(=O)c2cn(-c3ccccc3)nc2-c2ccc(Cl)cc2)cc1 | 9.2 µM (active) | –
28 | CCc1nc2c(OCC(=O)C(C)(C)C)cccn2c1N(C)C(=O)c1ccccc1F | inactive | –
29 | CC(=NNC(=S)N1CCCCCC1)c1ccccn1 | inactive | –
30 | COc1ccccc1NC(=O)COc1ccc(C(=O)OCC(=O)N(C(C)C)C(C)C)cc1OC | inactive | –
31 | CS(=O)(=O)c1cccc(-c2ccc3nncn3c2)c1 | inactive | –
32 | CC[C@]1(O)C[C@@H]2CN(CCc3c([nH]c4ccccc34)[C@@](C(=O)OC)(c3cc4c(cc3OC)N(C)[C@H]3[C@@](O)(C(=O)OC)[C@H](OC(C)=O)[C@]5(CC)C=CCN6CC[C@]43[C@@H]65)C2)C1 | 0.082 µM (active) | –
33 | NC(c1csc(NC(=O)Nc2cccc(C(F)(F)F)c2)n1)C1CCCCC1 (stereo unspecified) | 8.2 µM (active) | –
34 | CCC(C)CN1C(=O)CSCC1(C)C(=O)NCc1ccccc1 (stereo unspecified) | inactive | –
35 | CCOC(=O)c1ccccc1OC(=O)Oc1ccccc1C(=O)OCC | inactive | –
36 | COc1ccc(CN2C(=O)C(CC(=O)NCCN3CCOCC3)CC(C(=O)N(C(C)C)C(C)C)=C2C)cc1 (stereo unspecified) | inactive | –
37 | CCOC(=O)C1CCCN(C(=O)c2cccc3ccccc23)CC1 (stereo unspecified) | inactive | –
38 | COc1ccc(Cl)cc1NC(=O)C1CC(=O)N(c2ccc(F)cc2)C1 (stereo unspecified) | inactive | –
39 | NC(=O)NC(CC(=O)NNC(=O)c1ccccn1)c1ccc(Cl)cc1 (stereo unspecified) | inactive | –
40 | COc1ccc(CNC(=O)C2CC(c3ccc(C(F)(F)F)cc3)=NO2)cc1 (stereo unspecified) | inactive | –
41 | COc1cc2nc(Cl)nc(NC3CC3)c2cc1OC | inactive | –
42 | COc1ccc([C@H]2CC(=O)C[C@@H](CCn3cc(CC4CCCC4)nn3)O2)cc1 | inactive | –
43 | Cc1nnc(SC(C)C(=O)c2c[nH]c3ccccc23)n1C1CC1 (stereo unspecified) | inactive | –
44 | CCNC(=O)c1cc2c(c(-c3cccc(-c4cncnc4)c3)n1)[C@H](CCO)N(C(C)=O)C2 | inactive | –

Row | SMILES | Potency | activity, negative = less viability
45 | CCCCOC(=O)Nc1nnc(CC(=O)NCc2ccccc2)s1 | 4.11 µM (active) | –
46 | O=C(Nc1nnc(SCc2ccccc2Cl)s1)c1cccc([N+](=O)[O-])c1 | 18.4 µM (active) | –
47 | COc1ccc(Oc2c(Cl)cnn(-c3ccccc3)c2=O)cc1 | 18.4 µM (active) | –
48 | CCc1nc2ccc(C(=O)NCCNC(C)=O)cn2c1N(CC)Cc1cccc(Br)c1 | inactive | –
49 | CCOC(=O)C1=C(C)c2ccccc2OC1(C)C(=O)OCC (stereo unspecified) | inactive | –
50 | Cn1c(=N)n(CC(O)c2ccccc2)c2ccccc21 (stereo unspecified) | inactive | –
51 | C[C@H]1CN([C@@H](C)CO)C(=O)CCCn2cc(nn2)CO[C@@H]1CN(C)S(=O)(=O)c1cccs1 | inactive | –
52 | COc1cc(NC(=O)c2cncc(-c3ccc(C#N)cc3)c2)cc(C(=O)Nc2cccc(C(F)(F)F)c2)c1 | inactive | –
53 | CCCCc1nnc(NC(=O)CS(=O)(=O)Cc2ccccc2)s1 | inactive | –
54 | COc1ccc(NC(=O)CN(C)C(=O)c2ccc(COc3ccccc3)o2)cc1 | inactive | –
55 | CC(C)c1nccn1S(=O)(=O)c1cc([N+](=O)[O-])ccc1Cl | inactive | –
56 | O=C(Nc1cc(C(F)(F)F)ccc1Cl)C(=O)N1CCCCC1 | inactive | –
57 | Cc1cc(C(=O)Nc2nnc(C3CC3)s2)c(C)s1 | – | -2.13% [at 9.24 µM]
58 | COCC1CCCCN1C(=O)c1cc(COc2ccc(C)c(C)c2)on1 (stereo unspecified) | inactive | –
59 | Cc1ccc([C@H]2C[C@H](O)[C@@H](n3cc(COC(=O)c4ccccc4)nn3)CN2C(=O)C2CCCCC2)cc1 | inactive | –
60 | COc1cccc2sc(N(CCCN(C)C)C(=O)C(c3ccccc3)c3ccccc3)nc12 | 20.6 µM (active) | –
61 | COc1ccc(CC(N)c2csc(NC(=O)NC(c3ccccc3)c3ccccc3)n2)cc1 (stereo unspecified) | 23.1 µM (active) | –
62 | CC(=O)Nc1cc(-c2cccc(CO)c2)cn2c(-c3cccc(C(F)(F)F)c3)cnc12 | inactive | –
63 | O=S1(=O)CC(N2CCC(Cc3ccccc3)CC2)CN1Cc1ccccc1 (stereo unspecified) | inactive | –
64 | Cc1cc(C)n(CC(O)CN(c2ccccc2)S(=O)(=O)c2ccc3ccccc3c2)n1 (stereo unspecified) | inactive | –
65 | Cc1ccc(N/N=C2\COC(C)(C)CC2=O)cc1 | inactive | –
66 | COCCNc1ncnc2c1ncn2[C@H]1CN(CCN2CCOCC2)C[C@@H](CO)O1 | inactive | –
